Screens from PubChem.
The list is a sample of the results.
aSyn UTR act – Activators working through SNCA 5'UTR binding (MLPCN); AID 1814; alpha-synuclein 5'UTR reporter, activators screen; activity score, % (tested at 7.5 µM), hits read low; 7.1% of 300,000 active; in the data active = activity score below about -60%
Hits are given with their value; n = inactive.

SMILES	aSyn UTR act
COC(=O)c1c(-c2cccs2)csc1NC(=O)c1cccnc1	-87
COc1ccc(C(=O)N[C@H](C(=O)Nc2nc3c(s2)CCCC3)C(C)C)cc1	-201.3
COc1ccc(C2CC(c3cccs3)=Nc3ccccc3S2)cc1 (stereo not drawn)	-163.4
COc1cc(/C=N/n2cnnc2)ccc1OS(=O)(=O)c1ccccc1[N+](=O)[O-]	-178
N#Cc1c(NC(=O)C2CC2)sc2c1CCCCC2	-119
CCC(=O)Nc1ccc(NC(=O)c2cccc(OC)c2)nc1	-171
Cc1cc(C(=O)Nc2cccc(C(=O)O)c2)c(C)o1	-92
O=C(/C=C/c1cccs1)c1ccc(NC(=O)c2cccc(Br)c2)cc1	-85
CCOC(=O)c1c(C)[nH]c(N=Nc2ccccc2C)c1C	-213
CN1CCN(c2ccc(NC(=O)COc3ccccc3)cc2Cl)CC1	-192
CCOc1ccc(NC(=O)c2nsc(Cl)c2Cl)cc1	-117
O=C(Nc1ccc(Cl)cc1)c1ccc2snnc2c1	-149
Cc1nc(NC(=O)c2cc3ccccc3o2)ccc1Br	-160.2
CCC(=O)Nc1nnc(/C=C/c2ccccc2)s1	-138
O=C(NCc1ccncc1)Nc1ccc2c(c1)OCO2	-64
Cc1cccc(NC(=O)Cc2noc3ccccc23)c1	-82
Cc1ccc2nc3sc(C(=O)N4CCOCC4)c(N)c3cc2c1	n
CC(C)(C)c1ccc(Oc2ccc(NC(=O)c3ccccc3C(=O)O)cn2)cc1	n
Cc1nc2ccccc2n1-c1nc(-c2ccco2)cc(C(F)(F)F)n1	n
CNC(=O)c1cc(C(=O)c2ccc(Cl)cc2)c[nH]1	-63.9
Cc1ccc(C)c(/C=N/Nc2ccccn2)c1	-139
CCc1cc2c(=O)n(CC(C)C)cnc2s1	-101
c1ccc(Nc2ccnc(Nc3ccccc3)n2)cc1	-100
Cc1ccc(C(=O)Nc2cccc(C(F)(F)F)c2)cc1NC(=O)c1cnnc2ccccc12	n
COc1ccc(CCNC(=O)c2cc(-c3ccco3)on2)cc1OC	-77
SMILES	aSyn UTR act
Cc1cccc2c1cnn2C(=O)Nc1ccccc1Br	-125.1
O=C(O)c1cccc(NC2=Nc3cccc4cccc2c34)c1	-114.0
C=CCSc1n[nH]c(-c2ccc(OCCCC)cc2)n1	-89.2
Nc1cccc(C(=O)OCC(=O)c2ccccc2)c1	-86
CC1Cc2cc(S(=O)(=O)NCc3ccccc3)ccc2N1C(=O)C1CC1 (stereo not drawn)	-65
Cc1ccc(C(=O)N2C(=O)C(c3ccccc3)Oc3ccccc32)cc1 (stereo not drawn)	n
Cc1cccc(NC(=O)c2cc3ccccc3c(=O)o2)n1	-190.7
CCc1nnc(NC(=O)C2Cc3ccccc3CN2S(=O)(=O)c2c(C)c(C)cc(C)c2C)s1 (stereo not drawn)	-104.3
C/C(=N\NC(=O)c1ccccc1C)c1ccc(NC(=O)c2cccs2)cc1	-148
CCOC(=O)N/C(N)=N/c1nc2ccccc2s1	-115.6
CC(=O)N/N=C/c1ccccc1OCCOc1cccc(C)c1	-76
O=C(Oc1ccc2cc(Br)ccc2c1)N1CCCCCC1	-169.3
CC(C)(C)c1ccc(-c2cc(N)n[nH]2)cc1	n
CN1/C(=C\C(=O)c2cccnc2)Sc2ccccc21	-93.8
O=C(NCC1CCCO1)C(=O)c1c[nH]c2ccccc12 (stereo not drawn)	-73
COc1ccc(N(C(=O)c2cnccn2)C(C(=O)NCc2ccccc2)c2ccc(O)cc2)cc1 (stereo not drawn)	-75.9
O=C(CCl)N1c2ccccc2SCC1c1ccccc1 (stereo not drawn)	-64
COc1ccc(Nc2nc(C)cc(C)n2)cc1Cl	-114
Cc1ccccc1C(=O)NC1CCCCCCC1	-148
CC1=NN(c2ccccc2)C(=O)/C1=C/c1c(O)n(-c2ccc(F)c(Cl)c2)[nH]c1=O	-105
CCCCOc1ccc(-c2nc(=S)[nH][nH]2)cc1	-65
C/C(=N\N1CCN(Cc2ccccc2)CC1)c1ccco1	-80
O=C(Nc1ccnc(-c2cccnc2)n1)c1ccc(Cl)c(Cl)c1	-63.3
Cc1ccc(NC(=O)c2noc3c2CCC3)cc1C	-75
CC(=O)/C(N=Nc1ccc2c(c1)OCO2)=C(\C)O	-244.8
SMILES	aSyn UTR act
COC(=O)C1=C(CN2CCCc3ccccc32)NC(=O)NC1c1ccc(F)cc1 (stereo not drawn)	n
CN(CCC#N)C(=O)c1cc2c(s1)-c1ccccc1SC2	-91
O=C(Nc1ccc(-c2cnco2)cc1)c1ccccc1	-172
CCC(=O)Nc1cc(C)c(NC(=O)c2ccccc2OC)cn1	-70
Cc1csc(C(C#N)C(=O)c2cc3ccccc3o2)n1 (stereo not drawn)	-145
CCN1CCN(/C=N/c2nc3c(s2)CCCC3)CC1	n
O=C(c1cc(-c2ccccc2)on1)N1CCCCCC1	-199.9
CCn1nc(C(=O)OCC(=O)Nc2nc(-c3ccc(OC)cc3)cs2)c2ccccc2c1=O	-116
COc1cc(NC(=S)NC(=O)c2c(OC)cccc2OC)ccc1NC(=O)c1cccs1	-94.5
CCOC(=O)CN1C(=O)S/C(=C/C=C/c2ccc(N(C)C)cc2)C1=O	-165
O=C(N/N=C\C=C\c1ccco1)c1cc(-c2ccc3ccccc3c2)n[nH]1	-146
Cc1ccccc1/C=N/NC(=O)c1sccc1C	-176.5
Cc1cc(NCCN2CCOCC2)c2ccc3ccccc3c2n1	-132
CCOc1ccccc1-n1c(SCC(=O)Nc2ccc(CC)cc2)nc2n[nH]c(C)c2c1=N	n
CCOC(=O)c1ccc(NC(=O)N2CCCCC2)cc1	-91.9
Oc1c(C(Nc2cccc(C(F)(F)F)c2)c2ccncc2)ccc2cccnc12 (stereo not drawn)	n
Cc1ccc(C(=O)Nc2ncc([N+](=O)[O-])s2)cc1	n
Cc1c(C(=O)N/N=C/c2ccc(N(C)C)cc2)[nH]c2ccc(Cl)cc12	n
Cc1ccc(-c2nnc(COC(=O)c3cccs3)o2)cc1	-63.9
COc1cc(Cl)ccc1OCc1cc(C(=O)N(C)CCc2cnn(C)c2)no1	-91.1
C/C(=N/Nc1ccc([N+](=O)[O-])cc1)c1c[nH]c2ccccc12	-171.2
CCC(C)NS(=O)(=O)c1ccc(NC(=O)C(Sc2ccccc2)c2ccccc2)cc1 (stereo not drawn)	n
CC(C)=CC(=O)Nc1nnc(-c2ccccc2)s1	-187.2
COc1ccc(C(=O)Nc2cnc(NC(=O)c3cccs3)cc2C)cc1	-83.0
O=C(Nc1nccs1)c1ccc(Br)cc1	-160.8
SMILES	aSyn UTR act
O=C(O)c1ccc(N/N=C/c2cccc(C(F)(F)F)c2)cc1	-99
C=CCn1c(O)c(N=NC(=S)Nc2ccccc2F)c2ccccc21	n
CNC(=O)c1c(Cl)cnn1-c1ccc(C)cc1	-151
O=C1NC(c2ccc(Br)cc2)Nc2sc3c(c21)CCC3 (stereo not drawn)	-96.2
CC(=O)Nc1cccc(-c2nc3ccccc3s2)c1	-133
CCOC(=O)C1=C(CSc2nc(-c3ccccc3)ccc2C#N)OC(N)=C(C#N)C1c1ccc(OC)cc1 (stereo not drawn)	-184
Cc1c(C(=O)NCC2CCCO2)sc2nc(-c3ccc(F)cc3)cn12 (stereo not drawn)	-84
O=C(COc1cccc2cccnc12)Nc1ccccc1	-174
CCN(CC)CCCNC(=O)c1sc2nc(-c3ccc(F)cc3)cn2c1C	-108
COc1ccccc1CNC(=O)CSc1ccccc1	-100
CCCCC(=O)Nc1cnc(NC(=O)c2cccs2)cc1C	-127.1
